Experimental data taken from PubChem BioAssay AID1259421 (Broad Institute, 2018).
Where “and” joins values, the source holds several entries; their conditions need not be identical. Equal entries are not always repeated. Hit rate of the full screen: of about 6,400 compounds, about 610 (9.5%) were called active. Rule as the data show it: active = activity change below about -70%; inconclusive = no clear call, values can overlap the other calls; inactive = above that. Many of the other results were omitted from the sample, so actives are more common in it than they were. More than one record can exist for a structure, and the calls need not agree.

Assay: Toxoplasma gondii ME49Luc growth in HeLa cells, luciferase, no IFN-y, primary screen (AID 1259421)
Conditions: T. gondii ME49Luc in HeLa, 72 h, stronger effect = lower value, concentration not given here

SMILES	activity change, negative = inhibition
CCOC(=O)[C@@]1(CCCCCCOc2ccc(Cl)cc2)CO1	17.5% (inactive)
COC(=O)C1=C(C)NC(C)=C(C(=O)OCCCN2CCC(c3ccccc3)(c3ccccc3)CC2)[C@@H]1c1cccc([N+](=O)[O-])c1	-76.4% (active) and -90.4% (active)
CC1(C)CC[C@]2(C(=O)O)CC[C@]3(C)C(=CC[C@@H]4[C@@]5(C)CC[C@H](O)C(C)(C)[C@@H]5CC[C@]43C)[C@@H]2C1	-38.2% (inactive) and 16.6% (inactive)
CCN(CC)CCCCN1c2ccccc2Oc2ccc(Cl)cc21	-10.3% (inactive) and 12.5% (inactive)
CCN(CC)CCCCC(NC(=O)c1ccc([N+](=O)[O-])cc1)c1ccccc1 (configuration not stated)	34.1% (inactive)
COc1cc(/C=C(/C#N)C(N)=O)cc(CSc2nc3ccccc3s2)c1O	0.785% (inactive)
Oc1ccc([C@H]2Oc3cc(O)cc(O)c3C[C@H]2O)cc1	0.946% (inactive)
COc1ccc2c(c1)OCC(Cc1ccc(O)c(OC)c1)C2=O (configuration not stated)	-0.0941% (inactive)
C=CC(=O)Nc1cccc(Oc2nc(Nc3ccc(N4CCN(C)CC4)cc3OC)ncc2Cl)c1	-35.2% (inactive)
CC(=O)NCC(=O)N1[C@@H]2CC[C@H]1c1ccc(Nc3ncc(C(F)(F)F)c(NC4CCC4)n3)cc12	-73.8% (active)
C[C@H]1CC[C@@]2(OC1)O[C@H]1C[C@H]3[C@@H]4CC[C@@H]5C[C@@H](O)CC[C@]5(C)[C@H]4CC[C@]3(C)[C@H]1[C@@H]2C	10.8% (inactive)
CC(C)(C)c1cnc(CSc2cnc(NC(=O)C3CCNCC3)s2)o1	-71.7% (active)
C=CCc1cccc(/C=N/NC(=O)CN2CCN(Cc3ccccc3)CC2)c1O	-76.9% (active) and 6.28% (inactive)
O=C1C(=O)N(Cc2ccc(Cl)c(Cl)c2)c2ccccc21	25.2% (inactive) and 12.2% (inactive)
Cc1cccc(-c2[nH]c(C(C)(C)C)nc2-c2ccc3c(c2)OCO3)n1	-75.7% (active)
C#C[C@]1(O)CCC2C3CCc4cc(OC)ccc4C3CC[C@@]21C (some centres not stated)	7.57% (inactive)
C[C@]12C=CC(=O)C=C1CCC1C3C[C@@H](O)[C@](O)(C(=O)CO)[C@@]3(C)C[C@H](O)[C@@]12F (some centres not stated)	-10.6% (inactive)
Fc1ccc2c(CCNCc3cccc(OCC(F)(F)C(F)F)c3)c[nH]c2c1	38.3% (inactive)
CCOCc1nc2c(N)nc3ccccc3c2n1CC(C)(C)O	18.1% (inactive)
CN1CCN(C(=O)C2C3CCC(O3)C2C(=O)O)CC1 (configuration not stated)	3.27% (inactive)
O=C(NCCN1CCOCC1)c1ccc(Cl)cc1	-0.363% (inactive)
Cn1ncc(Cl)c1-c1cc(C(=O)N[C@H](CN)Cc2ccc(F)c(F)c2)oc1Cl	-80% (active)
CCCOc1ccc(Br)cc1-c1cc(-c2ccc(Cl)cc2)[nH]c1-c1ccncc1	-7.79% (inactive)
CCOc1nc2cccc(C(=O)OC(C)OC(=O)OC3CCCCC3)c2n1Cc1ccc(-c2ccccc2-c2nn[nH]n2)cc1 (configuration not stated)	26.2% (inactive) and -2.58% (inactive)

SMILES	activity change, negative = inhibition
Nc1c(Br)cc(Br)cc1CNC1CCC(O)CC1 (configuration not stated)	2.89% (inactive) and 3.02% (inactive)
O=C1c2c(O)ccc(O)c2C(=O)c2c(NCCNCCO)ccc(NCCNCCO)c21	-73.8% (active) and -3.38% (inactive)
CCCCCCCC(=O)O	9.6% (inactive) and 5.48% (inactive)
NC1(C(=O)N[C@@H](CCO)c2ccc(Cl)cc2)CCN(c2ncnc3[nH]ccc23)CC1	9.43% (inactive)
NS(=O)(=O)OC[C@@H]1C[C@@H](n2ccc3c(N[C@H]4CCc5ccccc54)ncnc32)C[C@@H]1O	-17.2% (inactive)
Brc1c(Br)c(Br)c2n[nH]nc2c1Br	5.07% (inactive) and 22.5% (inactive)
Cc1[nH]c(C)c(Cl)c(=O)c1Cl	-1.17% (inactive) and -3.71% (inactive)
CCOC(=O)c1ccc(OCCC2CCN(c3ccc(C)nn3)CC2)cc1	9.97% (inactive)
O=C(NCc1cccc(O)c1)Nc1nc(-c2ccncc2)cs1	-70.8% (active)
COc1cc(O)ccc1C(C)=O	-6.96% (inactive)
O=C(O)c1ccc(-c2ccc3cc(O)c(C45CC6CC(CC(C6)C4)C5)cc3c2)cc1	-2.82% (inactive)
Cc1cc(F)c(Nc2ncnc3cc(OCc4ccccc4)ccc23)cc1O	-65.2% (inactive) and -70.4% (active)
CC(C)Oc1ccc2c(=O)cc(-c3ccccc3)oc2c1	458% (inactive)
CC12C=CCC1C1CCC3CC(=O)CCC3(C)C1CC2 (configuration not stated)	14.3% (inactive)
COc1cc(SC)ccc1-c1nc2ccncc2[nH]1	-3.26% (inactive)
COc1ccc(-c2cc(=O)c3c(O)c(OC)c(O)cc3o2)cc1OC	48.9% (inactive)
C=C[C@@]1(C)CC(=O)[C@]2(O)[C@@]3(C)[C@@H](O)CCC(C)(C)[C@@H]3[C@H](O)[C@H](OC(=O)CCCN3CCN(C)CC3)[C@@]2(C)O1	-10.4% (inactive)
CC(C)[C@H]1C(=O)N[C@@H](CCCN=C(N)N)C(=O)NCC(=O)N[C@@H](CC(=O)O)C(=O)N[C@H](Cc2ccccc2)C(=O)N1C	33.3% (inactive)
CC1(C)Oc2ccc(C#N)cc2[C@H](N2CCCC2=O)[C@H]1O (racemic)	17% (inactive)
CC(=O)Nc1cccc(-n2c(=O)n(C3CC3)c(=O)c3c(Nc4ccc(I)cc4F)n(C)c(=O)c(C)c32)c1	19.3% (inactive)
COc1cc(/C=C/c2ccc(OC)cc2OC)cc(OC)c1	-58.6% (inactive) and -57.8% (inactive)
Cc1oc(=O)oc1COC(=O)C1=C([C@H]2CCCO2)S[C@@H]2[C@@H]([C@@H](C)O)C(=O)N12	16.9% (inactive)
CCCSc1ccc2nc(NC(=O)OC)[nH]c2c1	-54.3% (inactive) and -5.56% (inactive)
O=C(/C=C/c1ccc(O)c(O)c1)OC(Cc1ccc(O)c(O)c1)C(=O)O (configuration not stated)	2.52% (inactive)

SMILES	activity change, negative = inhibition
COC(=O)NC(C(=O)N[C@@H](Cc1ccccc1)C(O)CN(Cc1ccc(-c2ccccn2)cc1)NC(=O)C(NC(=O)OC)C(C)(C)C)C(C)(C)C (some centres not stated)	-10.1% (inactive)
O=c1c(-c2ccc(O)cc2)coc2c([C@@H]3O[C@H](CO)[C@@H](O)[C@H](O)[C@H]3O)c(O)ccc12	-0.619% (inactive)
CC(=O)NC(C(=O)O)C(C)(C)S[NH2+][O-] (configuration not stated)	16% (inactive)
CCCCCCCC(=O)OCC(COC(=O)CCCCCCC)OC(=O)CCCCCCC	13.9% (inactive)
CC(C)(C)n1nc(-c2cccc3ccccc23)c2c(N)ncnc21	-64.8% (inactive) and -76.3% (active)
NC(=O)c1nc(F)c[nH]c1=O	2.13% (inactive)
CC12CCC(C(=O)N(CCCCN3CCN(c4ccccn4)CC3)C1=O)C2(C)C (configuration not stated)	-4.45% (inactive)
C=CCOC(Cn1ccnc1)c1ccc(Cl)cc1Cl (configuration not stated)	26.1% (inactive) and 17.1% (inactive)
Nc1nccc(Oc2ccc(NC(=O)c3c[nH]cc(-c4ccc(F)cc4)c3=O)cc2F)c1Cl	-76.8% (active)
CC(=O)c1ccc(N2CCOCC2)cc1O	0.777% (inactive)
CC(C)(C)C(=O)OCOC(=O)[C@@H]1N2C(=O)[C@@H](N=CN3CCCCCC3)[C@H]2SC1(C)C	2.97% (inactive)
Nc1ncnc2nc[nH]c12	5.62% (inactive)
COc1cc(N2CCC(N)CC2)ccc1Nc1ncc(Cl)c(-c2c[nH]c3ccccc23)n1	-81% (active)
CN1[C@@H]2CC(OC(=O)[C@H](CO)c3ccccc3)C[C@H]1[C@H]1O[C@H]12 (some centres not stated)	23.8% (inactive)
N#Cc1cc2c(OCC(O)CN3CCN(C(c4ccccc4)c4ccccc4)CC3)cccc2[nH]1 (configuration not stated)	-30% (inactive)
Cn1cccc1/C=C1\C(=O)NC(=O)c2ccccc21	-4.19% (inactive)
CCCCN(Cc1ccc(C(=O)NO)cc1)C(=O)Nc1ccccc1	-84.4% (active)
CC1=C2C(O)C(=O)OC3CC4C(C)(C)C(=O)C=C[C@]4(C)C(CC1)[C@]23C (some centres not stated)	9.55% (inactive)
NC(=O)c1[nH]cnc1O	5.36% (inactive)
CCOc1ccc(Cc2cc([C@@H]3O[C@H](CO)[C@@H](O)[C@H](O)[C@H]3O)ccc2Cl)cc1	4.88% (inactive) and 10.3% (inactive)
CC(=O)OCC(=O)[C@@]1(O)CCC2C3CCC4=CC(=O)CC[C@]4(C)C3=CC[C@@]21C (some centres not stated)	-0.754% (inactive)
O=C(O)c1cc2cccc([N+](=O)[O-])c2[nH]1	8.58% (inactive)
O=C(Nc1ccccc1)Nc1ccc(-c2ccc(C(=O)[C@@H]3CCC[C@@H]3C(=O)O)cc2)cc1	16.1% (inactive)
Cc1cc(C)cc(C(=O)N(C)[C@H](Cc2ccc(-c3ccccc3)cc2)C(=O)N[C@@H](Cc2c[nH]c3ccccc23)C(=O)O)c1	13% (inactive)
